Assay outcomes (PubChem)
An excerpt weighted towards active compounds, which were near 0.9% of everything screened.
PPARg SRC-3 ag: agonists of human PPARgamma SRC-3 coactivator recruitment; biochemical PPARgamma/SRC-3 coactivator recruitment assay; activation, % at 8 µM; actives 0.26% (n = 200,000); in the data active = activation above about 23%;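 note: 0% = DMSO and 100% = reference agonist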
Target sequence (P37231 whole entry, looked up): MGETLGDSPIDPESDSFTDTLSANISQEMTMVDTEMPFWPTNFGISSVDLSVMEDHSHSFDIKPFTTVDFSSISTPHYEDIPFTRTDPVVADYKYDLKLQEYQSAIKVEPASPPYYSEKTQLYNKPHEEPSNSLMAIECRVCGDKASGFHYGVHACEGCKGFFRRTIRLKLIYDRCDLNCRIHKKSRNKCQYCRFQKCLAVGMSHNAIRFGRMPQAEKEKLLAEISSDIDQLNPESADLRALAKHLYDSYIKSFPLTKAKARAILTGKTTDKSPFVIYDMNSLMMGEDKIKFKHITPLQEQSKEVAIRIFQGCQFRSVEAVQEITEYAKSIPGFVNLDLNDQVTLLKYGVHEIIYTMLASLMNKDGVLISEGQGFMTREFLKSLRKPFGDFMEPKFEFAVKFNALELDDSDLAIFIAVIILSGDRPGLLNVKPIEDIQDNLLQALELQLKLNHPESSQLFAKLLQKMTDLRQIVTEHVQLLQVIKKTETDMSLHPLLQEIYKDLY
SRC1 TRFRET art: counter-screen for PPARgamma SRC-1 recruitment agonists: TR-FRET artefact; TR-FRET detection artefact counter-screen, emission ratio; stronger effect = higher value; TR-FRET ratio at 8 µM; actives 0.34% (n = 99,000); AID 1051; in the data active = TR-FRET ratio above about 2300
PPARg SRC1 recr: agonists of human PPARgamma SRC-1 coactivator recruitment. actives 0.41% (n = 200,000). activation, % at 8 µM. PPARgamma-SRC-1 coactivator recruitment biochemical assay. P37231; in the data active = activation above about 19%;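 note: 0% = DMSO and 100% = reference agonist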
PPARg SRC2 recr: promotes SRC-2 coactivator recruitment by human PPARgamma; actives 0.34% (n = 200,000); P37231; activation, % at 8 µM; PPARgamma LBD-SRC-2 recruitment, biochemical; AID 1032; in the data active = activation above about 22%;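 note: 0% = vehicle and 100% = reference agonist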
SRC2 TRFRET art: TR-FRET artefact, counter-screen to PPARgamma/SRC-2 agonist assay. stronger effect = higher value. AID 1049. actives 0.4% (n = 200,000). TR-FRET ratio at 8 µM
SRC3 TRFRET art: counter-screen for PPARgamma SRC-3 recruitment agonists: TR-FRET artefact; PPARgamma/SRC-3 format; stronger effect = higher value; TR-FRET ratio at 8 µM; actives 0.39% (n = 99,000)
Active calls of the source: *; · = not tested or not shown. Cut-off read from the data, not from the text of the source, unless noted: active = TR-FRET ratio above about 2000; inactive = the rest.

SMILES	PPARg SRC-3 ag	SRC1 TRFRET art	PPARg SRC1 recr	PPARg SRC2 recr	SRC2 TRFRET art	SRC3 TRFRET art
O=C(CCCn1c(=S)[nH]c2cc3c(cc2c1=O)OCO3)N1CCN(c2ccccc2F)CC1	-1	·	-1	5	1568	·
COc1ccc(C(=O)Nn2c(SCC(=O)c3ccc(Cl)cc3)nc3ccccc3c2=O)cc1	7	·	-1	5	2000*	·
CC(C)c1ccccc1-n1c(SCC(=O)c2ccc3c(c2)NC(=O)CO3)nc2ccccc2c1=O	11	2916*	0	-1	2160*	2760*
O=C(CSc1ccc2nnc(-c3ccc(Cl)cc3)n2n1)N1CCCc2ccccc21	0	1993	-1	46*	3594*	1869
Brc1ccc(-c2csc(N/N=C/c3ccco3)n2)cc1	1	1707	3	22*	1757	1608
C=CCc1cc(OC)ccc1OCCOCCN1CCc2ccccc2C1	-3	1824	3	-10	1493	1469
CC(=O)Nc1nc(C)c(C(C)=O)s1	20	·	5	7	1792	·
CCS(=O)(=O)N1N=C(c2cccc(NS(C)(=O)=O)c2)CC1c1ccc(C)cc1 (stereo not drawn)	1	1572	-2	7	1698	1371
O=[N+]([O-])c1cccc(S(=O)(=O)c2ccc(NCCO)c([N+](=O)[O-])c2)c1	1	2009	9	8	1595	1522
O=C(CSc1nc(C2CC2)nc2ccccc12)N1c2ccccc2Sc2ccc(C(F)(F)F)cc21	3	·	-1	-1	1994*	·
Cc1sc(NC(=O)Cc2ccc3c(c2)OCO3)nc1-c1ccc2c(c1)CCN2C(=O)c1ccc(F)cc1	14	1579	4	-7	1427	2623*
COc1ccc(CCN(C)S(=O)(=O)c2ccc(Cl)nc2)cc1OC	3	1881	7	0	1975*	1616
O=C(CCSCc1ccccc1Cl)NCc1cccs1	-5	2618*	28*	2	1617	1723
Cc1c(C(=O)Nc2ccncc2)sc2nc(-c3ccc(F)cc3)cn12	13	2289	6	22	1995*	2105*
COC(=O)c1ccc2c(c1)NC(=O)CS2	-2	1887	2	7	1672	1558
Cc1ccc(S(=O)(=O)NC(=O)COc2ccccc2)cc1	6	2230	21*	0	1758	1472
COc1ccc(C2C(C(C)=O)=C(O)C(=O)N2c2nc3ccccc3s2)cc1OC (stereo not drawn)	9	1870	5	16	1810	2067*
CC(C)CCNC(=O)NC(=O)COC(=O)/C=C/c1cnc2ccccc2n1	1	·	10	64*	2705*	·
COC(=O)c1cc(Br)c(=O)n(-c2ccccn2)c1	-8	·	6	-4	1459	·
Cc1cccc(Cn2cc(SCC(=O)Nc3nccs3)c3ccccc32)c1	5	·	2	5	1694	·
Cc1cc2ccccc2n1CCNC(=O)Cc1ccccc1	8	·	10	0	1639	·
Cc1ccc2nc(SCC(=O)NCc3ccco3)c(C#N)cc2c1	10	·	10	16	2312*	·
CCOC(=O)c1cc(NC(=O)c2ccccc2)c(=O)n2c1oc1ccccc12	2	1985	8	-5	1624	1588
CN(C)c1ccc(-c2nn3c(-c4ccc(Cl)cc4Cl)nnc3s2)cc1	-3	1837	3	5	1484	1563
COC(=O)c1cc(Cl)c(NC(=O)c2ccc(C(C)(C)C)cc2)cc1OC	20	·	5	8	1607	·
SMILES	PPARg SRC-3 ag	SRC1 TRFRET art	PPARg SRC1 recr	PPARg SRC2 recr	SRC2 TRFRET art	SRC3 TRFRET art
Cc1cc2nc(-c3ccc(SCC(=O)Nc4ccc(S(=O)(=O)NC5CC5)cc4)nc3)[nH]c2cc1C	3	2422*	13	10	2456*	3182*
O=C(COC(=O)/C=C/c1ccco1)NCCc1ccccc1	-1	1586	4	3	1550	1696
COC(=O)c1ccc(NC(=S)NC2c3ccccc3CC2O)cc1 (stereo not drawn)	0	1971	10	16	1624	1567
CCOC(=O)CCNC(=O)Nc1ccc2nc(C)n(Cc3cccc(Cl)c3)c(=O)c2c1	17	·	18	9	1989*	·
Cc1cc(C(=O)CSc2nc(N)cc(N)n2)c(C)n1-c1cccc(F)c1	4	1992	9	8	1540	1758
CC(C)N(C(=O)Cn1cc(SCC(=O)NCC2CCCO2)c2ccccc21)C(C)C (stereo not drawn)	2	1859	1	1	1473	1645
Cc1ccc(NC(=O)c2sc3nc(C)nc(N4CCN(c5ccccn5)CC4)c3c2C)c(C)c1	-2	3496*	4	-3	2163*	2659*
CCN(CC)c1ccc(C=Nc2ccc(C)cc2)c(O)c1	5	·	4	11	1701	·
O=c1c(-c2n[nH]c(=S)n2-c2ccccc2)cccn1Cc1cccc(Cl)c1	6	2294	16	12	1986*	1865
COC(=O)c1ccccc1NC(=O)Cc1nc(-c2ccccc2)sc1-c1ccc(C)cc1	4	1833	7	-6	1651	2243*
CCOC(=O)c1sc(NC(=O)CSc2nnc(C(C)C)n2C)nc1C	13	·	3	1	1699	·
COc1ccccc1NC(=O)c1ccc(NC(=O)CSc2ncn[nH]2)cc1	-6	1653	-2	1	1517	1452
O=C(CCCc1nc2ccccc2s1)NC(c1ccccc1)c1ccccc1	2	2175	3	5	1487	1796
COc1ccc(-n2c(=S)[nH]c3c(sc(=S)n3-c3ccccc3)c2=O)c(OC)c1	5	2160	4	6	1700	1741
CCO[C@H]1OC(C(=O)N2CCN(C)CC2)=C[C@@H](C2CC2)[C@@H]1CCCO	-2	1511	1	-3	1562	1605
c1ccc(CSc2ncnc3c2oc2ccccc23)cc1	84*	·	59*	62*	2898*	·
O=[N+]([O-])c1ccc2[nH]c(O)c(N=NC(=S)NCC3CCCO3)c2c1 (stereo not drawn)	-6	1664	3	-4	1299	1631
O=C(COc1ccc2ccccc2c1)Nc1ccc(S(=O)(=O)N2CCCCCC2)cc1	0	·	3	18	2073*	·
O=C(Nc1nc2ccccc2c(=O)[nH]1)c1ccccc1SCc1ccccc1	2	1612	1	3	1370	2104*
CCOc1ccc(S(=O)(=O)c2c(C(=O)c3ccc(C)cc3)cnc3cc4c(cc23)OCCO4)cc1	10	2755*	8	-3	2406*	2812*
CC1CCN(S(=O)(=O)c2ccc3c(c2)oc(=O)n3CC(=O)N2c3ccccc3CC2C)CC1 (stereo not drawn)	9	·	10	16	2000*	·
CN1c2ccccc2-c2nc3ccccc3n2C1c1cccs1 (stereo not drawn)	3	1709	5	-2	1595	1669
Cc1ccc(CN2CCN(Cc3ccc(OC(C)C)cc3)CC2CCO)o1 (stereo not drawn)	-2	1584	2	-4	1596	1418
CN(NC1CC(=O)N(c2ccccc2)C1=O)c1ccccc1 (stereo not drawn)	-1	1778	6	4	1628	1453
